Data on 39 molecules can be found in PubChem BioAssay (EPA / NIEHS).

Calls of active or inactive are those of the source. How the source made its calls: active means hit-call score of the fitted dose curve at least 0.9, where 1 is the maximum; inactive means score below 0.9.

Transcription factor Sp1 (Homo sapiens), sequence (P08047 whole entry, looked up): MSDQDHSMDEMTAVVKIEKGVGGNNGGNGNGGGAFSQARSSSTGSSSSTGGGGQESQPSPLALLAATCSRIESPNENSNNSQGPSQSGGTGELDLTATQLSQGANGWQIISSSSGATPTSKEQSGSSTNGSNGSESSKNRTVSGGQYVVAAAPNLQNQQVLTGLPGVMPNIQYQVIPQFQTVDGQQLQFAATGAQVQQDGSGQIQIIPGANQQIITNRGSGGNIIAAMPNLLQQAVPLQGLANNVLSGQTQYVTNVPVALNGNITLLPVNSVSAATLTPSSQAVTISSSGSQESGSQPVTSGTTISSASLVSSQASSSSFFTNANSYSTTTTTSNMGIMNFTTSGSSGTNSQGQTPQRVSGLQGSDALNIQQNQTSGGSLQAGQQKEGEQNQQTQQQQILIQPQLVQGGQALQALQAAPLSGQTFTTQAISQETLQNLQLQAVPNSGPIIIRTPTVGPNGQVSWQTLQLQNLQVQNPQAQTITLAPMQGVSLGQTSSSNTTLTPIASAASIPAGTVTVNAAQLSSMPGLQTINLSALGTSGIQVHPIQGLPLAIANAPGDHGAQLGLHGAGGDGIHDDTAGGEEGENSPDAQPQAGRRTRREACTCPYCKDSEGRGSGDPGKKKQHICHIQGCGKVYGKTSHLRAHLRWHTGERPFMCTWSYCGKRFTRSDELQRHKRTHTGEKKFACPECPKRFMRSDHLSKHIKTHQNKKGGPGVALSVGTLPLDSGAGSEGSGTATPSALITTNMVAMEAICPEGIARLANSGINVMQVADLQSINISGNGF

System in the first assay: not listed separately
Put plainly: ATG_RORE_CIS: Attagene CIS-FACTORIAL HepG2 Assay for human RAR-related Orphan Receptor Element (RORE) (AID 2282959). As to conditions: HepG2 Attagene cis-factorial RORE reporter, mRNA; actives raise or lower the signal. Summed up:
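Fluorescence intensity of reporter-specific cDNA fragments, separated by capillary electrophoresis, gives the signal. Source: HepG2 liver cells transiently transfected with cis-element reporters and exposed 24 h; DMSO-normalized bidirectional fit.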
As for `C=C(C)C(=O)OCCOC1CC2CC1C1C=CCC21` (stereo not given), the molecule was classed as inactive.
In the case of `C=C(C)CNCC`, the call was inactive.
Still for that read-out and setting: in the case of `CC(C)CC(C)CC(O)CC(C)C` (stereo not given) it was “inactive”; in that of `CCCCCCCC(=O)OCCCCCC`, “inactive”; in that of `COc1cc([C@@H]2c3cc4c(cc3[C@@H](O[C@@H]3O[C@@H]5CO[C@@H](C)O[C@H]5[C@H](O)[C@H]3O)[C@H]3COC(=O)[C@H]23)OCO4)cc(OC)c1O`, “inactive”.
Consider `CCc1ccc(O)cc1`, for which the molecule was called inactive.
The same measure, in the same setting: in the case of `CCOC(=O)CC(C)O` (stereo not given) it was “inactive”; in that of `CCOC(=O)CN`, “inactive”; in that of `C/C=C(\C)C(=O)OCCc1ccccc1`, “inactive”.
Still for that read-out and setting: with `C=Cc1ccc(C)cc1` the entry was “inactive”.
On the same count and under the same terms, with `Cc1ncc[nH]1` the entry was “inactive”.
With `C[Si](C)(C)O[Si](C)(C)C`, the result was inactive.
Still for that read-out and setting: in the case of `CCCC(=O)OCCc1ccccc1` it was “inactive”; in that of `O=C(O)CCCCCCCCC(=O)O`, “inactive”; in that of `Cc1[nH]c(=O)c(C#N)cc1-c1ccncc1`, “inactive”.
On the same count and under the same terms, in the case of `CCCCCCOC(=O)CCC` it was “inactive”.

System in the next assay: not listed separately
The experiment in a line: ATG_Sox_CIS: Attagene CIS-FACTORIAL HepG2 Assay for human SRY-box transcription factor (SOX) (AID 2282960). To be noted: HepG2 Attagene cis-factorial SOX reporter, mRNA; actives raise or lower the signal. Put shortly: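 After 24 h of chemical treatment, transfected HepG2 reporter cells are lysed for total RNA. Transcript levels come from RT-PCR with labelled primer extension and capillary electrophoresis, analysed bidirectionally versus DMSO.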
With `CCC1(C)NC(=O)NC1=O` (stereo not given), the result was inactive.
Still for that read-out and setting: in the case of `COc1cc(Cl)c(OC)cc1N` it was “inactive”.
Still for that read-out and setting: with `CCCCC(CC)(CO)CO` the entry was “inactive”; with `CC1(C)C(=O)N(Cl)C(=O)N1Br`, “inactive”.
Same read-out and setting: with `COC(CC(C)CCCC(C)(C)O)OC` (stereo not given) the entry was “inactive”; with `c1ccc2cc(Nc3ccc(Nc4ccc5ccccc5c4)cc3)ccc2c1`, “inactive”.
For the molecule `CC(=O)C(C)O` (stereo not given), the outcome was inactive.
In the case of `CCOC(=O)CC(C)O` (stereo not given), the call was inactive.
Still for that read-out and setting: in the case of `CCCOC(=O)c1c(Cl)c(Cl)c(Cl)c(Cl)c1C(=O)OCCC` it was “inactive”; in that of `C/C=C(\C)C(=O)OCCc1ccccc1`, “inactive”; in that of `Cc1ccc(OC(=O)c2ccccc2O)cc1`, “inactive”.
Still for that read-out and setting: in the case of `C=C(C)C(=O)OCC(CC)(COC(=O)C(=C)C)COC(=O)C(=C)C` it was “inactive”; in that of `Cc1ccc2c(c1)C(=O)OC2=O`, “inactive”; in that of `CC1(C)C2=CCCC(C)(C)[C@]23CC[C@H]1C3`, “inactive”.
As to `C=CCCC(=O)/C=C/C1C(C)=CCCC1(C)C` (stereo not given), the molecule was classed as inactive.
As for `COC(=O)c1ccc([N+](=O)[O-])cc1`, the call was inactive.
The same measure, in the same setting: with `O=c1[nH]c(=O)c2cn[nH]c2[nH]1` the entry was “inactive”; with `Nc1ccc2cc(S(=O)(=O)O)cc(O)c2c1N=Nc1ccccc1C(F)(F)F`, “inactive”; with `N[C@@H](Cc1cc(I)c(Oc2cc(I)c(O)c(I)c2)c(I)c1)C(=O)O`, “inactive”.
With `CCOc1ccc(NC(=O)CC(C)O)cc1` (stereo not given), the molecule was called inactive.
Same read-out and setting: in the case of `[Cl][Au]([Cl])[Cl]` it was “inactive”; in that of `Cc1c(Cl)cccc1[N+](=O)[O-]`, “inactive”; in that of `CCOC(=O)[C@@H](C)Oc1ccc(Oc2nc3ccc(Cl)cc3o2)cc1`, “inactive”.
Same read-out and setting: in the case of `CC1C2CC(CC2C2CCCC(O)C2)C1(C)C` (stereo not given) it was “inactive”.
On the same count and under the same terms, with `COc1ccc(N=Nc2cc(C)c(N=Nc3ccc(S(=O)(=O)O)cc3)cc2OC)cc1` the entry was “inactive”.

The target of another assay is Transcription factor Sp1 (Homo sapiens) (UniProt P08047). Put plainly: ATG_Sp1_CIS: Attagene CIS-FACTORIAL HepG2 Assay for human Specificity Protein 1 (Sp1) (AID 2282961). To be noted: HepG2 Sp1 cis-reporter transcription, actives raise or lower the signal. Summed up:
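Sp1-driven reporter mRNA, read as capillary electrophoresis fluorescence after RT-PCR, in transiently transfected HepG2 cells dosed for 24 h; signal change in either direction relative to DMSO.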
`C=C(C)C(=O)OCCOC1CC2CC1C1C=CCC21` (stereo not given): the result was inactive.
The same measure, in the same setting: in the case of `C=C(C)CNCC` it was “inactive”; in that of `CCC1(C)NC(=O)NC1=O` (stereo not given), “inactive”; in that of `COc1cc(Cl)c(OC)cc1N`, “inactive”.
As to `CCCCC(CC)(CO)CO`, the result was inactive.
Same read-out and setting: with `CC1(C)C(=O)N(Cl)C(=O)N1Br` the entry was “inactive”; with `CC(C)CC(C)CC(O)CC(C)C` (stereo not given), “inactive”.
The same measure, in the same setting: in the case of `COC(CC(C)CCCC(C)(C)O)OC` (stereo not given) it was “inactive”; in that of `c1ccc2cc(Nc3ccc(Nc4ccc5ccccc5c4)cc3)ccc2c1`, “inactive”; in that of `CCCCCCCC(=O)OCCCCCC`, “inactive”.
On the same count and under the same terms, in the case of `COc1cc([C@@H]2c3cc4c(cc3[C@@H](O[C@@H]3O[C@@H]5CO[C@@H](C)O[C@H]5[C@H](O)[C@H]3O)[C@H]3COC(=O)[C@H]23)OCO4)cc(OC)c1O` it was “inactive”; in that of `CC(=O)C(C)O` (stereo not given), “inactive”; in that of `CCc1ccc(O)cc1`, “inactive”.
Turning to `CCOC(=O)CC(C)O` (stereo not given), the molecule was classed as inactive.
On the same count and under the same terms, with `CCOC(=O)CN` the entry was “inactive”.
As to `CCCOC(=O)c1c(Cl)c(Cl)c(Cl)c(Cl)c1C(=O)OCCC`, the AC50 is 67.1 µM (active).
On to `C/C=C(\C)C(=O)OCCc1ccccc1`, for which the call was inactive.
Same read-out and setting: in the case of `Cc1ccc(OC(=O)c2ccccc2O)cc1` it was “inactive”; in that of `C=C(C)C(=O)OCC(CC)(COC(=O)C(=C)C)COC(=O)C(=C)C`, “inactive”.
On to `Cc1ccc2c(c1)C(=O)OC2=O`, for which the molecule was called inactive.
The same measure, in the same setting: in the case of `C=Cc1ccc(C)cc1` it was “inactive”.
Same read-out and setting: in the case of `CC1(C)C2=CCCC(C)(C)[C@]23CC[C@H]1C3` it was “inactive”; in that of `C=CCCC(=O)/C=C/C1C(C)=CCCC1(C)C` (stereo not given), “inactive”; in that of `COC(=O)c1ccc([N+](=O)[O-])cc1`, “inactive”.
On the same count and under the same terms, in the case of `Cc1ncc[nH]1` it was “inactive”; in that of `O=c1[nH]c(=O)c2cn[nH]c2[nH]1`, “inactive”; in that of `C[Si](C)(C)O[Si](C)(C)C`, “inactive”.
With `CCCC(=O)OCCc1ccccc1`, the call was inactive.
In the case of `Nc1ccc2cc(S(=O)(=O)O)cc(O)c2c1N=Nc1ccccc1C(F)(F)F`, the molecule was called inactive.
Same read-out and setting: with `N[C@@H](Cc1cc(I)c(Oc2cc(I)c(O)c(I)c2)c(I)c1)C(=O)O` the entry was “inactive”; with `O=C(O)CCCCCCCCC(=O)O`, “inactive”.
Turning to `CCOc1ccc(NC(=O)CC(C)O)cc1` (stereo not given), the outcome was inactive.
On the same count and under the same terms, in the case of `Cc1[nH]c(=O)c(C#N)cc1-c1ccncc1` it was “inactive”; in that of `[Cl][Au]([Cl])[Cl]`, “inactive”; in that of `Cc1c(Cl)cccc1[N+](=O)[O-]`, “inactive”.
Same read-out and setting: in the case of `CCOC(=O)[C@@H](C)Oc1ccc(Oc2nc3ccc(Cl)cc3o2)cc1` it was “inactive”.
In the case of `CCCCCCOC(=O)CCC`, the call was inactive.
Still for that read-out and setting: with `CC1C2CC(CC2C2CCCC(O)C2)C1(C)C` (stereo not given) the entry was “inactive”.
With `COc1ccc(N=Nc2cc(C)c(N=Nc3ccc(S(=O)(=O)O)cc3)cc2OC)cc1`, the AC50 was 175 µM (active).

As a reminder, the AC50 is the midpoint of the concentration-response curve, whichever way the signal moves.
